Results reported in PubChem BioAssay (EPA / NIEHS).
Active and inactive are the calls of the source. How the source made its calls: active means hit-call score of the fitted dose curve at least 0.9, where 1 is the maximum; inactive means score below 0.9.

How the values were obtained:
Details in all cases: mRNA level, 48 h; actives raise or lower the signal
[1] = read-out: Tumor necrosis factor receptor superfamily member 6 (Homo sapiens) (UniProt P25445); assay: LTEA_HepaRG_FAS: Life Technologies and Expression Analysis (LTEA) Assay for Fas cell surface death receptor (FAS) using HepaRG (AID 2283447)
Summary of the method: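 FAS transcript level was measured by TaqMan qRT-PCR against three housekeeping genes after 48 h chemical exposure. Cells were HepaRG, 0.5% DMSO vehicle, with a top concentration of 100 uM and half-log dilutions over eight points, in duplicate.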

[2] = read-out: Fatty acid synthase (Homo sapiens) (UniProt P49327); assay: LTEA_HepaRG_FASN: Life Technologies and Expression Analysis (LTEA) Assay for Fatty Acid Synthase (FASN) using HepaRG (AID 2283448)
Summary of the method: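 FASN transcript measured by TaqMan qRT-PCR, normalised to three housekeeping genes, after 48 h chemical exposure of HepaRG cells. Eight-point half-log series from 100 uM in 0.5% DMSO, duplicates; gain or loss fitted against vehicle.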

[3] = read-out: Cyclin D2 (CCND2), CCND2 (gene 894); assay: LTEA_HepaRG_CCND2: Life Technologies and Expression Analysis (LTEA) Assay for Cyclin D2 (CCND2) using HepaRG (AID 2283449)
Summary of the method: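 CCND2 transcript levels, quantified by qRT-PCR and normalised to three housekeeping genes, were fitted bidirectionally against 0.5% DMSO. HepaRG cultures were dosed 48 h in duplicate with an 8-point half-log series up to 100 uM.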

[4] = read-out: Cyclin Dependent Kinase Inhibitor 1A (CDKN1A), CDKN1A (gene 1026); assay: LTEA_HepaRG_CDKN1A: Life Technologies and Expression Analysis (LTEA) Assay for Cyclin Dependent Kinase Inhibitor 1A (CDKN1A) using HepaRG (AID 2283450)
Summary of the method: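 Differentiated HepaRG cells in serum-free induction medium, exposed 48 h in duplicate to eight half-log concentrations up to 100 uM in 0.5% DMSO. mRNA measured by TaqMan qRT-PCR, normalized to ACTB, GAPDH, POLR2A; bidirectional fit versus DMSO.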

[5] = read-out: Cyclin D1 (CCND1), CCND1 (gene 595); assay: LTEA_HepaRG_CCND1: Life Technologies and Expression Analysis (LTEA) Assay for Cyclin D1 (CCND1) using HepaRG (AID 2283451)
Summary of the method: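 Differentiated HepaRG cells exposed 48 h in serum-free induction medium to eight half-log concentrations from 100 uM top, 0.5% DMSO, duplicates. CCND1 mRNA measured by Fluidigm TaqMan qRT-PCR, normalised to ACTB, GAPDH, POLR2A; bidirectional fit.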

[6] = read-out: catalase (CAT), CAT (gene 847); assay: LTEA_HepaRG_CAT: Life Technologies and Expression Analysis (LTEA) Assay for catalase (CAT) using HepaRG (AID 2283452)
Summary of the method: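 Expression of CAT was quantified by TaqMan qRT-PCR with ACTB/GAPDH/POLR2A normalization after 48 h chemical exposure of HepaRG. Eight-point half-log series, top 100 uM, in 0.5% DMSO; gain or loss fitted against vehicle.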

[7] = read-out: flavin-containing dimethylaniline monooxygenases 3 (FMO3), FMO3 (gene 2328); assay: LTEA_HepaRG_FMO3: Life Technologies and Expression Analysis (LTEA) Assay for flavin-containing dimethylaniline monooxygenases 3 (FMO3) using HepaRG (AID 2283453)
Summary of the method: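 FMO3 transcript quantified by TaqMan qRT-PCR against three housekeeping genes after 48 h chemical exposure of HepaRG cells. Eight-point half-log series, top 100 uM, 0.5% DMSO vehicle; phenobarbital 1mM induction control; up- or down-regulation fitted.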

[8] = read-out: Cytochrome P450 (CYP1A1), CYP1A1 (gene 1543); assay: LTEA_HepaRG_CYP1A1: Life Technologies and Expression Analysis (LTEA) Assay for Cytochrome P450 (CYP1A1) using HepaRG (AID 2283454)
Summary of the method: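 Differentiated human HepaRG cells, after 48 h plating, exposed in duplicate for 48 h in serum-free induction medium to 8 half-log concentrations up to 100 uM in 0.5% DMSO. CYP1A1 mRNA by qRT-PCR, normalized to ACTB/GAPDH/POLR2A; bidirectional fit versus DMSO.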

[9] = read-out: CFLAR gene, CFLAR (gene 8837); assay: LTEA_HepaRG_CFLAR: Life Technologies and Expression Analysis (LTEA) Assay for CFLAR gene using HepaRG (AID 2283455)
Summary of the method: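 Transcript level by qRT-PCR (normalized to ACTB, GAPDH and POLR2A) after 48 h chemical exposure of HepaRG cells, top concentration 100 uM with half-log steps, 0.5% DMSO vehicle, duplicates; fitted bidirectionally against DMSO baseline.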

[10] = read-out: Forkhead box O1 (FOXO1), FOXO1 (gene 2308); assay: LTEA_HepaRG_FOXO1: Life Technologies and Expression Analysis (LTEA) Assay for Forkhead box O1 (FOXO1) using HepaRG (AID 2283456)
Summary of the method: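 FOXO1 transcript quantified by qRT-PCR after 48 h chemical exposure (top 100 uM, half-log steps, 0.5% DMSO) of HepaRG cells, housekeeping-normalized (ACTB/GAPDH/POLR2A). Changes fitted in both directions relative to vehicle.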

[11] = read-out: growth arrest and DNA damage 45 (GADD45A), GADD45A (gene 1647); assay: LTEA_HepaRG_GADD45A: Life Technologies and Expression Analysis (LTEA) Assay for growth arrest and DNA damage 45 (GADD45A) using HepaRG (AID 2283458)
Summary of the method: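 GADD45A expression was measured by TaqMan qRT-PCR against three housekeeping genes (ACTB, GAPDH, POLR2A) after 48 h treatment of HepaRG cells. Eight-point half-log series up to 100 uM in 0.5% DMSO, run in duplicate.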

[12] = read-out: ABC Transporter (ABCB1), ABCB1 (gene 5243); assay: LTEA_HepaRG_ABCB1: Life Technologies and Expression Analysis (LTEA) Assay for ABC Transporter (ABCB1) using HepaRG (AID 2283460)
Summary of the method: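 ABCB1 transcript level measured by TaqMan qRT-PCR against three housekeeping genes after 48 h chemical exposure of differentiated HepaRG cells. Top concentration 100 uM, half-log steps, eight points, 0.5% DMSO vehicle; bidirectional fit relative to DMSO.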

[13] = read-out: growth arrest and DNA damage 45 (GADD45B), GADD45B (gene 4616); assay: LTEA_HepaRG_GADD45B: Life Technologies and Expression Analysis (LTEA) Assay for growth arrest and DNA damage 45 (GADD45B) using HepaRG (AID 2283461)
Summary of the method: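 Differentiated human HepaRG cells in serum-free induction medium exposed 48 h in duplicate to eight concentrations, top 100 uM, half-log steps, 0.5% DMSO. GADD45B mRNA by TaqMan qRT-PCR, normalized to ACTB, GAPDH, POLR2A; bidirectional fit versus DMSO.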

[14] = read-out: ABC Transporter (ABCC3), ABCC3 (gene 8714); assay: LTEA_HepaRG_ABCC3: Life Technologies and Expression Analysis (LTEA) Assay for ABC Transporter (ABCC3) using HepaRG (AID 2283462)
Summary of the method: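 Differentiated human HepaRG cells exposed 48 h in serum-free induction medium, 0.5% DMSO vehicle, 8-point half-log series to 100 uM in duplicate. ABCC3 mRNA by qRT-PCR, normalised to ACTB, GAPDH, POLR2A; bidirectional fit vs DMSO.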

[15] = read-out: ABC Transporter (ABCB11), ABCB11 (gene 8647); assay: LTEA_HepaRG_ABCB11: Life Technologies and Expression Analysis (LTEA) Assay for ABC Transporter (ABCB11) using HepaRG (AID 2283463)
Summary of the method: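 ABCB11 transcript levels quantified by TaqMan qRT-PCR against three housekeeping genes after 48 h chemical exposure of HepaRG cultures. Concentrations up to 100 uM in half-log steps, 0.5% DMSO vehicle; both induction and suppression scored.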

[16] = read-out: ABC Transporter (ABCC2), ABCC2 (gene 1244); assay: LTEA_HepaRG_ABCC2: Life Technologies and Expression Analysis (LTEA) Assay for ABC Transporter (ABCC2) using HepaRG (AID 2283464)
Summary of the method: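 Differentiated HepaRG cells in serum-free induction medium exposed 48 h to eight half-log concentrations up to 100 uM, 0.5% DMSO, in duplicate. ABCC2 mRNA measured by qRT-PCR (TaqMan, Fluidigm), normalized to ACTB, GAPDH and POLR2A. Fitted in both directions against DMSO.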

[17] = read-out: Broad substrate specificity ATP-binding cassette transporter ABCG2 (Homo sapiens) (UniProt Q9UNQ0); assay: LTEA_HepaRG_ABCG2: Life Technologies and Expression Analysis (LTEA) Assay for ABC Transporter (ABCG2) using HepaRG (AID 2283465)
Summary of the method: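 ABCG2 transcript was quantified by TaqMan qRT-PCR against three housekeeping genes in HepaRG cells. Cells were treated in duplicate for 48 h across an 8-point half-log series up to 100 uM, with 0.5% DMSO vehicle. Gain or loss versus DMSO was fit.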

[18] = read-out: ATP-citrate lyase (ACLY), ACLY (gene 47); assay: LTEA_HepaRG_ACLY: Life Technologies and Expression Analysis (LTEA) Assay for ATP-citrate lyase (ACLY) using HepaRG (AID 2283466)
Summary of the method: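 ACLY mRNA quantified by qRT-PCR on Fluidigm arrays against three housekeeping genes, after 48 h chemical treatment of HepaRG cells (top concentration 100 uM, half-log steps, 0.5% DMSO vehicle). Up- or down-regulation fitted relative to DMSO.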

[19] = read-out: Forkhead box O3 (FOXO3), FOXO3 (gene 2309); assay: LTEA_HepaRG_FOXO3: Life Technologies and Expression Analysis (LTEA) Assay for Forkhead box O3 (FOXO3) using HepaRG (AID 2283459)
Summary of the method: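 FOXO3 transcript measured by qRT-PCR (normalized to ACTB, GAPDH, POLR2A) after 48 h exposure of HepaRG cells in serum-free induction medium. Duplicates, eight half-log concentrations up to 100 uM, 0.5% DMSO; gain or loss fitted against DMSO.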

Sequence of Fatty acid synthase (Homo sapiens) (P49327 whole entry, looked up): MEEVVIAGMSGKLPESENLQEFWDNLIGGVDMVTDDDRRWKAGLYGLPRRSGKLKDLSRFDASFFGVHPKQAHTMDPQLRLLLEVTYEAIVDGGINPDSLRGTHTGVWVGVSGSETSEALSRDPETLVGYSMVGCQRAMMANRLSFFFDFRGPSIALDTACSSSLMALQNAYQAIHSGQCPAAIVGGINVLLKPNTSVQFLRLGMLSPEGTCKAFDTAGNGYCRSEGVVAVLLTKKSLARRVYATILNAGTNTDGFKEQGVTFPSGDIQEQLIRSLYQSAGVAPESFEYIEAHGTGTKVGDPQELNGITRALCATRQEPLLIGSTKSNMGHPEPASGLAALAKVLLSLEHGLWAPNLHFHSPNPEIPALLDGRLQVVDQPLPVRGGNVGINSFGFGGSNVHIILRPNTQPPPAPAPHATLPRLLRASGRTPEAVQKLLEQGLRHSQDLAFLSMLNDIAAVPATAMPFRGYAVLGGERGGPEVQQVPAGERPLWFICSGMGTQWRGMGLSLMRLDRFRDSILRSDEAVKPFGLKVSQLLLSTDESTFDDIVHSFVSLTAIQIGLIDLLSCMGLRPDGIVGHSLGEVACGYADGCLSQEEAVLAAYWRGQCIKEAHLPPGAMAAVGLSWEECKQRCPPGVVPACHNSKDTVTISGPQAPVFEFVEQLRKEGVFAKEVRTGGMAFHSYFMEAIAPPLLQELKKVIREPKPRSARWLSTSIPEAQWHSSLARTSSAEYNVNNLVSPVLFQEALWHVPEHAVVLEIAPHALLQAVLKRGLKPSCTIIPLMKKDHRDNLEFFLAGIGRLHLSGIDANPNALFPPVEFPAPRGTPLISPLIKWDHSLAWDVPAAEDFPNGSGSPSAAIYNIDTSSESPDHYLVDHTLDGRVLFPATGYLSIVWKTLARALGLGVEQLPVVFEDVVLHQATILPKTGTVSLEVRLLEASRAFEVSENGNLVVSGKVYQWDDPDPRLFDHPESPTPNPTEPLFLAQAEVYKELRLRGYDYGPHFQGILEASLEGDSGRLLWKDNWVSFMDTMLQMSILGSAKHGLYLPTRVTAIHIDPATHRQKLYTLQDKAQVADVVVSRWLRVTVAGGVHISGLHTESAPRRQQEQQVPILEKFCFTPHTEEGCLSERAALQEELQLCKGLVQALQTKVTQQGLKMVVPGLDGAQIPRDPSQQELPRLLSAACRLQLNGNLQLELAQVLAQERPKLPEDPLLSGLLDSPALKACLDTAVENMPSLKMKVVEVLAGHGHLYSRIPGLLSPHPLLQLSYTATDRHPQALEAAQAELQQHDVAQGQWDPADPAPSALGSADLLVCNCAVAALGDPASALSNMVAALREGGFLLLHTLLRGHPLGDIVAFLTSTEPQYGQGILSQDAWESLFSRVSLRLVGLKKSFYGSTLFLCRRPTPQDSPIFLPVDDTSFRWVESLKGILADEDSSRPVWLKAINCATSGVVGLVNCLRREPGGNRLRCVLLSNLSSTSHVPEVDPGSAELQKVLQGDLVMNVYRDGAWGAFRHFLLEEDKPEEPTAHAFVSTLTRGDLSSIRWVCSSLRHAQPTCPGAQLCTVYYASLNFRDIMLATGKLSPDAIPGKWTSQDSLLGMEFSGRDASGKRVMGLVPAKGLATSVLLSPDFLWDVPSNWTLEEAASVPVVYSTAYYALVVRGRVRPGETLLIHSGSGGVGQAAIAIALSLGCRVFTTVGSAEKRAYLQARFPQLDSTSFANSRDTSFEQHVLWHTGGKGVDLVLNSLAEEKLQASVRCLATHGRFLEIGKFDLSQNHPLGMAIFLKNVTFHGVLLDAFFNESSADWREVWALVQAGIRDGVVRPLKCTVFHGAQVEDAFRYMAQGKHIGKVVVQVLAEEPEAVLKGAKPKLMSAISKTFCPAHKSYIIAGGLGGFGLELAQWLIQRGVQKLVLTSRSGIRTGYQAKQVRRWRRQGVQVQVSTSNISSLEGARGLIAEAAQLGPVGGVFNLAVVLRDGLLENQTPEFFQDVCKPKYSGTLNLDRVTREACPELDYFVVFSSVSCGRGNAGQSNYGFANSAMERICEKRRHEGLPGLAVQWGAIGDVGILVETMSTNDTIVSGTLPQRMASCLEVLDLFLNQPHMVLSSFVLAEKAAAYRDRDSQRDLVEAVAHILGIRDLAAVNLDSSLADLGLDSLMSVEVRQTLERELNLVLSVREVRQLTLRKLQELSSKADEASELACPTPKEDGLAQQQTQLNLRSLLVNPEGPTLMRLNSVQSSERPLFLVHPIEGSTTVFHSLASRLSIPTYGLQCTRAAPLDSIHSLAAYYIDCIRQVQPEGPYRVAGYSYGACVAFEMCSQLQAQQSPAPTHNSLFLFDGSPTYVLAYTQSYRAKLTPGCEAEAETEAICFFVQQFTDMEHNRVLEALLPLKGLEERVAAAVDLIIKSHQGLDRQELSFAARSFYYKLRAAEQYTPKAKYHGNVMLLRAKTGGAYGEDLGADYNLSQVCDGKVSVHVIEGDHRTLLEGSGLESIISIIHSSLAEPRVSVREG
Sequence of Broad substrate specificity ATP-binding cassette transporter ABCG2 (Homo sapiens) (Q9UNQ0 whole entry, looked up): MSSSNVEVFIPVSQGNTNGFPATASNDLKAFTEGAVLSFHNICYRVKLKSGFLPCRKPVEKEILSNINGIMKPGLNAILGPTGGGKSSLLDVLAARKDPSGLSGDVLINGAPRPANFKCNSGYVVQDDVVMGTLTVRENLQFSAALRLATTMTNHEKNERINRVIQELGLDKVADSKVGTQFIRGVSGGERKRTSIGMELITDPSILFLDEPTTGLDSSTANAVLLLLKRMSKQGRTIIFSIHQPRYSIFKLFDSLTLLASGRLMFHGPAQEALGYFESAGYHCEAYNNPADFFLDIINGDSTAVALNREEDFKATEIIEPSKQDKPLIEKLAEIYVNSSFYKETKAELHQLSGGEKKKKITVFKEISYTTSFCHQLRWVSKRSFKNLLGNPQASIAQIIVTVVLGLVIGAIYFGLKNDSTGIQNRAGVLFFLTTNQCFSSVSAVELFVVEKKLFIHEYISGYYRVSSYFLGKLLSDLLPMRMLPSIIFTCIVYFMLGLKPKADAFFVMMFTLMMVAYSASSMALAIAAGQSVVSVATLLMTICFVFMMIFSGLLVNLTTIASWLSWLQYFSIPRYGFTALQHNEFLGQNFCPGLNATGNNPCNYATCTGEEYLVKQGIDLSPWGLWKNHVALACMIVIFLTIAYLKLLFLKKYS

Nc1nc(N)nc(NC2CC2)n1
outcome [1]: inactive
outcome [2]: inactive
outcome [3]: inactive
outcome [4]: inactive
outcome [5]: inactive
outcome [6]: inactive
outcome [7]: inactive
AC50 [8]: 50 µM (active)
outcome [9]: inactive
outcome [10]: inactive
outcome [11]: inactive
outcome [12]: inactive
outcome [13]: inactive
outcome [14]: inactive
outcome [15]: inactive
outcome [16]: inactive
outcome [17]: inactive
outcome [18]: inactive

CCCCSP(=O)(SCCCC)SCCCC
outcome [1]: inactive
outcome [2]: inactive
outcome [3]: inactive
outcome [4]: inactive
outcome [5]: inactive
outcome [6]: inactive
outcome [7]: inactive
AC50 [8]: 27.6 µM (active)
outcome [9]: inactive
outcome [10]: inactive
outcome [11]: inactive
outcome [19]: inactive
AC50 [12]: 50 µM (active)
outcome [13]: inactive
outcome [14]: inactive
AC50 [15]: 73.9 µM (active)
outcome [16]: inactive
AC50 [17]: 50 µM (active)
outcome [18]: inactive

CCOP(=S)(OCC)Oc1ccc2c(C)c(Cl)c(=O)oc2c1
outcome [1]: inactive
outcome [2]: inactive
outcome [3]: inactive
outcome [4]: inactive
outcome [5]: inactive
outcome [6]: inactive
AC50 [7]: 81.1 µM (active)
AC50 [8]: 6.37 µM (active)
outcome [9]: inactive
outcome [10]: inactive
outcome [11]: inactive
AC50 [12]: 12.9 µM (active)
outcome [13]: inactive
outcome [14]: inactive
outcome [15]: inactive
outcome [16]: inactive
AC50 [17]: 13.3 µM (active)
outcome [18]: inactive
